According to PubChem BioAssay AID1611 (NINDS Approved Drug Screening Program, 2009):

Assay: inducers of human heat shock response, cell-based, HSE luciferase (AID 1611)
Settings: human cells, HSE-luciferase heat shock reporter; stronger effect = higher value

| Structure (SMILES) | fold change |
| --- | --- |
| Cc1nnc(NS(=O)(=O)c2ccc(N)cc2)s1 | 0.85 |
| CC(C[N+](C)(C)C)OC(N)=O (stereo not given) | 0.9 |
| C[C@@H]1O[C@@H](O[C@H]2[C@H](Oc3cc(O)c4c(c3)O[C@H](c3ccc(O)cc3)CC4=O)O[C@H](CO)[C@@H](O)[C@@H]2O)[C@H](O)[C@H](O)[C@H]1O | 1.36 |
| O=C(O)CCCCC1SCC2NC(=O)NC21 (stereo not given) | 2.49 |
| O=c1ccn([C@@H]2O[C@H](COP(=O)(O)OP(=O)(O)OP(=O)(O)O)[C@@H](O)[C@H]2O)c(=O)[nH]1 | 1.15 |
| O=c1[nH]cc(F)c(=O)[nH]1 | 0.52 |
| CN1C(C(=O)Nc2ccccn2)=C(O)c2sccc2S1(=O)=O | 0.84 |
| CSc1ccc2c(c1)N(CCC1CCCCN1C)c1ccccc1S2 (stereo not given) | 0.58 |
| c1ccc(CN(CC2=NCCN2)c2ccccc2)cc1 | 1.78 |
| NC(N)=N/N=C\c1c(Cl)cccc1Cl | 0.39 |
| CCCCCCc1ccc(O)cc1O | 1.27 |
| CC(C)(C)NCC(O)c1cc(O)cc(O)c1 (stereo not given) | 0.99 |
| c1coc(CNc2ncnc3nc[nH]c23)c1 | 1.22 |
| CCC1(C)CC(=O)NC1=O (stereo not given) | 1.19 |
| O=C(O)c1ccccc1OP(=O)(O)O | 1.04 |
| CN(C)CCC=C1c2ccccc2C=Cc2ccccc21 | 0.63 |
| CC1CCc2cc(F)cc3c(=O)c(C(=O)O)cn1c23 (stereo not given) | 1.07 |
| CCN(CC)CCOC(=O)C1(C2CCCCC2)CCCCC1 | 0.64 |
| O=C(OCc1ccccc1)c1ccccc1 | 0.75 |
| NS(=O)(=O)c1cc2c(cc1Cl)NCNS2(=O)=O | 0.97 |

| Structure (SMILES) | fold change |
| --- | --- |
| O=C1c2cccc(O)c2C(=O)c2c(O)cccc21 | 0.86 |
| O=C1C(CCS(=O)c2ccccc2)C(=O)N(c2ccccc2)N1c1ccccc1 (stereo not given) | 0.91 |
| O=C(Cn1ccnc1[N+](=O)[O-])NCCO | 0.93 |
| CCOc1ccc(Cc2nccc3cc(OCC)c(OCC)cc23)cc1OCC | 1.35 |
| CCCCOc1ccc(CC(=O)NO)cc1 | 0.79 |
| CN1CCC[C@@H]1CCO[C@](C)(c1ccccc1)c1ccc(Cl)cc1 | 0.87 |
| Cc1nnc(SCC2=C(C(=O)O)N3C(=O)[C@@H](NC(=O)Cn4cnnn4)[C@H]3SC2)s1 | 0.8 |
| COC1=CC(=O)C[C@@H](C)[C@]12Oc1c(Cl)c(OC)cc(OC)c1C2=O | 0.94 |
| CC(C)CC1NC(=O)CNC1=O (stereo not given) | 0.55 |
| COc1cc(NS(=O)(=O)c2ccc(N)cc2)nc(OC)n1 | 0.93 |
| CC[C@H]1OC(=O)[C@H](C)[C@@H](O[C@H]2C[C@@](C)(OC)[C@@H](O)[C@H](C)O2)[C@H](C)[C@@H](O[C@@H]2O[C@H](C)C[C@H](N(C)C)[C@H]2O)[C@](C)(O)C[C@@H](C)C(=O)[C@H](C)[C@@H](O)[C@]1(C)O | 0.93 |
| CCC(=O)c1ccc2c(c1)N(CC(C)N(C)C)c1ccccc1S2 (stereo not given) | 0.88 |
| CCCCNc1cc(C(=O)O)cc(S(N)(=O)=O)c1Oc1ccccc1 | 1.03 |
| NC(N)=NC(N)=Nc1ccccc1 | 0.95 |
| CC[C@]12CCCN3CCc4c(n(c5ccccc45)[C@](O)(C(=O)OC)C1)[C@@H]32 | 1.14 |
| Nc1nccs1 | 1.19 |
| CN1CCC(=C2c3ccccc3CC(=O)c3sccc32)CC1 | 1.41 |
| CCCOc1ccc2nc(NC(=O)OC)[nH]c2c1 | 1.26 |
| N[C@@H]1CONC1=O | 1.23 |
| CC(=O)[C@H]1CCC2C3CC=C4C[C@@H](O)CC[C@]4(C)C3CC[C@@]21C (stereo not given in full) | 0.92 |
